# Hit rate of the full screen: of about 63,000 compounds, about 1,100 (1.7%) were called active. The sample holds actives, similar compounds and a random draw of the others, so the mix is not that of the screen. Rule as the data show it: active = cytotoxicity above about 50%; inactive = the rest. Results with a measured potency or affinity are listed apart.
# Assay: cytotoxicity in HPDE-C7 cells, cell-based, fluorescence, HTS (AID 430);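 also: cells exposed to compound for 48 hours before viability readout; 0% = vehicle and 100% = reference cytotoxic drug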
# Details: HPDE-C7 pancreatic duct cells viability, at 10 µM, stronger effect = higher value
row,Structure (SMILES),cytotoxicity
1,Cc1cc(C(=O)CSc2nnc(Nc3ccccc3)s2)c(C)n1CC1CCCO1 (stereo not drawn),2.6% (inactive)
2,CCCCOc1ccc(OCCCC)c2c1NC1(N2)C(=O)N(C(C)=O)c2ccccc21,69.8% (active)
3,CCOC(=O)C1=C(N2CCCCC2)c2cc3c(n2C1=O)CCCC3,10.1% (inactive)
4,COc1ccc(OC)c(NS(=O)(=O)c2ccc(N3CCCC3=O)cc2)c1,75.9% (active)
5,Cc1ccc(Nc2nc(C)c(CCC(C)C)c(=O)[nH]2)cc1,7.1% (inactive)
6,O=C1c2ccccc2NC(c2ccccn2)N1c1ccc(Cl)cc1 (stereo not drawn),-4.1% (inactive)
7,COc1cccc(Oc2nnnn2-c2ccccc2)c1,-23% (inactive)
8,O=C(c1cc(-c2ccc3c(c2)OCO3)on1)N1CCN(c2ccccc2)CC1,20.6% (inactive)
9,Clc1ccc(-n2nnnc2-c2ccccc2)cc1,-17.1% (inactive)
10,CCc1nc2ccccc2c(NC(=O)CN2CCC(C)CC2)c1C,8.8% (inactive)
11,Cc1cccc(N2CCN(C(=O)Cc3c(C(=O)O)[nH]c4ccc(Cl)cc34)CC2)c1C,76.3% (active)
12,CC(C)NC(=O)c1ccccc1NC(=O)CCS(=O)(=O)Cc1ccccc1,-16.4% (inactive)
13,Cc1ccc2cccc(OC(=O)c3ccc4c(c3)OCCO4)c2n1,53% (active)
14,Cc1nc2cc(C(=O)OCC(=O)N(CC(C)C)C3CCS(=O)(=O)C3)ccc2n1-c1ccccc1 (stereo not drawn),-10.3% (inactive)
15,Cc1nnc(SCC(=O)Nc2ncc(Cc3ccc(F)cc3)s2)n1N,-7.7% (inactive)
16,CCN(CC)CCNc1nc(-c2ccco2)c2c(c1C#N)CC(C)(C)OC2,-14.1% (inactive)
17,Cc1cc(C(=O)N2CCN(c3ncccn3)CC2)c(C)o1,2.2% (inactive)
18,OCCNc1ncnc2c1c(-c1ccccc1)c(-c1ccccc1)n2Cc1ccco1,37.5% (inactive)
19,O=S(=O)(Nc1ccc2c(c1)nc1n2CCN(Cc2ccccc2)C1)c1ccccc1,2.6% (inactive)
20,COC(=O)C1=C(O)CSC1=Nc1cccc(C(F)(F)F)c1,6.1% (inactive)
21,CCOC(=O)Cn1nc(C)c(-c2ccccc2)c1N,-9.4% (inactive)
22,Cn1cc(C(=O)NC2CCCCC2)c(=O)c2cc(S(=O)(=O)N3CCCC3)ccc21,6.5% (inactive)
23,COc1cccc(C(=O)c2sc(NC(C)C)nc2N)c1,70.8% (active)
24,CC(=O)c1cc2c(cc1NS(=O)(=O)c1ccc3c(c1)OCCO3)OCO2,36.4% (inactive)
25,NC(=O)c1cc2ccc(O)cc2oc1=Nc1ccccc1,5.3% (inactive)

row,Structure (SMILES),cytotoxicity
1,CCOC(=O)c1ccc(N2CC(O)=C(c3nc4ccccc4c(=O)[nH]3)C2=N)cc1,38.3% (inactive)
2,O=C(O)c1oc2ccccc2c1-n1cccc1,9.5% (inactive)
3,Cc1ccc2cccc(S(=O)(=O)N3CCN(c4cccc(Cl)c4)CC3)c2n1,7% (inactive)
4,COc1ccccc1NC(=O)CSc1nnnn1-c1ccc2c(c1)OCO2,-9.1% (inactive)
5,COc1ccc(-c2noc(CCC(=O)N3CCN(c4cc(C)ccc4C)CC3)n2)cc1,11.6% (inactive)
6,CCNc1ccc(C(=O)OCC)cc1NC(=O)c1cccc(S(=O)(=O)N2CCOCC2)c1,1.8% (inactive)
7,O=S(=O)(c1ccc(S(=O)(=O)N2CCCC2)cc1)N1CCCCCC1,-7.3% (inactive)
8,Cc1ccc(C(=O)CSC2=C(C#N)C(c3ccco3)CC(=O)N2)c(C)c1 (stereo not drawn),-3% (inactive)
9,Cc1ccc(C)c(Cn2c(=O)n(CCC(=O)NCc3ccco3)c(=O)c3ccccc32)c1,-14.5% (inactive)
10,O=C(Nc1ccc(Cl)cc1)NC1CCCC1Cc1ccco1 (stereo not drawn),55% (active)
11,COc1cc2c(C#N)c(N3CCN(c4ccccc4OC)CC3)nc(N)c2c(N)n1,54.8% (active)
12,COc1cccc(C2CC(=O)Nc3cc4c(cc32)OCCO4)c1OC(C)C (stereo not drawn),27.3% (inactive)
13,COc1ccc(C(CNC(=O)Cn2[nH]c(=O)c3ccccc3c2=O)N2CCCC2)cc1 (stereo not drawn),1.8% (inactive)
14,C=CCn1c(SCC(=O)NCc2ccco2)nc2sc3c(c2c1=O)CCCCC3,2.9% (inactive)
15,Cc1cc(=O)[nH]c(SCC2COC3(CCCCC3)O2)n1 (stereo not drawn),-12.2% (inactive)
16,O=C(c1ccccc1)N1CCCOC1c1ccccc1 (stereo not drawn),2.4% (inactive)
17,CC1(C)Oc2ccc3ccc(=O)oc3c2-c2cnoc21,-3.6% (inactive)
18,CCCN(S(=O)(=O)c1ccc(OCC)cc1)S(=O)(=O)c1cccs1,-20.2% (inactive)
19,COc1ccc(CCn2nnnc2C(CC(C)C)N2CCC(C(N)=O)CC2)cc1OC (stereo not drawn),-10.9% (inactive)
20,Cc1ccc(C)c(CN2CCCNC2=O)c1,-5.7% (inactive)
21,O=C(CSc1nnc(CNC(=O)c2cccs2)o1)NC1CCCCC1,-2.7% (inactive)
22,O=C(Nc1ccc(OC(=O)c2ccco2)cc1)c1ccco1,-10.9% (inactive)
23,O=C(CN(C(=O)CNC(=O)c1ccco1)c1ccc2c(c1)OCO2)NC1CCCCC1,-31.1% (inactive)
24,COc1ccc(CNC(=O)c2cc(-c3ccccc3O)n[nH]2)cc1,-14.7% (inactive)
25,CCc1nnc(NC(=O)c2cnccn2)s1,-17.9% (inactive)

row,Structure (SMILES),cytotoxicity
1,CC(C)(C)c1cc(Br)ccc1OCC(=O)Nc1ncn[nH]1,21.9% (inactive)
2,CCCN(CCC)c1nc2ccccc2nc1C(C#N)C(=O)OCCOC (stereo not drawn),-8.9% (inactive)
3,COc1ccc(OC)c(NC(=O)c2cc(-c3cc(Cl)ccc3O)n[nH]2)c1,12.2% (inactive)
4,CCCN1CC23C=CC(O2)C(C(=O)O)C3C1=O (stereo not drawn),-2.8% (inactive)
5,COc1ccccc1-c1cc(C(=O)NCc2ccccc2)no1,17.1% (inactive)
6,COc1ccc(CNC(=O)C2CC(c3cccc(OC)c3)=NO2)cc1 (stereo not drawn),36% (inactive)
7,COc1cccc(-c2nn3c(-c4ccco4)nnc3s2)c1,-0.7% (inactive)
8,COC(=O)c1ccc(NC(=O)CCN2CCN(c3ccccc3)CC2)cc1,37.6% (inactive)
9,N#CC1=C(N)Oc2cc(O)ccc2C1c1ccccc1 (stereo not drawn),-11.3% (inactive)
10,CC(=O)/C=C(/C)NC(Cc1c[nH]c2ccccc12)C(=O)O (stereo not drawn),2.1% (inactive)
11,COc1ccc(-c2nc3ccccc3s2)cc1O,-5.7% (inactive)
12,O=C(CCc1ccccc1)Nc1nnc(-c2cccs2)o1,-3% (inactive)
13,c1ccc2c(c1)Cn1nnnc1-2,1.3% (inactive)
14,CCCCOC(=O)CSc1nc(N)c(C#N)c(-c2ccc(OCC)cc2)c1C#N,5.1% (inactive)
15,N#CC1=C(N)NC(SCC(=O)O)=C(C#N)C12CCCC2,4.9% (inactive)
16,Cc1ccccc1Cn1cc(NC(=O)c2cc3nc(-c4ccco4)cc(C(F)(F)F)n3n2)cn1,29.2% (inactive)
17,COc1cc(Cl)ccc1S(=O)(=O)n1nc(C)cc1C,7.8% (inactive)
18,COc1ccc(CC(=O)Nc2ccc(-c3noc(-c4cc(OC)c(OC)c(OC)c4)n3)cc2)cc1,-2.7% (inactive)
19,COc1cccc(-c2cc(C(F)(F)F)nc(N3CCN(c4ccccc4)CC3)n2)c1,72.4% (active)
20,CCCC(=O)Nc1ccc(Cl)c(NC(=O)c2ccco2)c1,-1.6% (inactive)
21,O=C(CSc1nnc(-c2cnccn2)n1Cc1ccco1)c1ccccc1,-4.8% (inactive)
22,C=CCn1c(SCC(=O)NC(=O)NCc2ccco2)nc2sc(CC)cc2c1=O,57.6% (active)
23,CC(NS(=O)(=O)c1ccc(Br)cc1)C(c1cccs1)N1CCN(C)CC1 (stereo not drawn),-8.4% (inactive)
24,CCOC(=O)C1=C(N)n2c(s/c(=C/c3ccco3)c2=O)=C(C(=O)OC)C1c1ccco1 (stereo not drawn),75.9% (active)
25,Cc1cc(C)n(-c2nc3c(c(=O)[nH]c(=O)n3C)n2CCc2ccccc2)n1,5.1% (inactive)

row,Structure (SMILES),cytotoxicity
1,N#CCCS(=O)(=O)c1nnnn1-c1ccccc1,64.6% (active)
2,COc1ccc(-c2nc(C#N)c(NCCCN3CCOCC3)o2)cc1,-6.6% (inactive)
3,CCCS(=O)(=O)N1CCC(C(=O)NCCN2CCCC2)CC1,2.1% (inactive)
4,COc1ccc(CCNC(=O)CN(C2CCCCC2)S(C)(=O)=O)cc1OC,-1% (inactive)
5,Cc1cc(C(=O)N2CCN(S(C)(=O)=O)CC2)sc1-c1ccccc1,-3% (inactive)
6,O=c1[nH]c2ccc(Cl)cc2c(-c2ccccc2)c1N1CCOCC1,0.9% (inactive)
7,CS(=O)(=O)N1CCc2cc(S(=O)(=O)N3CCN(Cc4ccc5c(c4)OCO5)CC3)ccc21,6.1% (inactive)
8,CCOc1ccc(CCNC(=O)CCN2C(=O)COc3ccccc32)cc1OCC,-19.6% (inactive)
9,COc1ccc(C(C)=O)cc1COC(=O)c1ccc(S(=O)(=O)N2CCOCC2)cc1,21% (inactive)
10,Cc1nc(SCC(=O)Nc2c(C)n(C)n(-c3ccccc3)c2=O)n[nH]1,-18.3% (inactive)
11,O=C(NC1CCCc2ccccc21)C1CCN(S(=O)(=O)c2cccc3nonc23)CC1 (stereo not drawn),-29.1% (inactive)
12,CC(C)CC(=O)Nc1ccccc1N1CCCC1,-9.5% (inactive)
13,Cc1cc(NC(=O)C(C)(C)C)no1,-22.1% (inactive)
14,CCn1[nH]c(=O)c(=Nc2c(C)n(C)n(-c3ccccc3)c2=O)cc1-c1ccc(Cl)cc1,-9.8% (inactive)
15,c1ccc(COc2ccc(OCCCn3cncn3)cc2)cc1,-20.8% (inactive)
16,O=C(NC1CCc2ccccc21)C1CCN(S(=O)(=O)c2ccc(-n3cnnn3)cc2)CC1 (stereo not drawn),-11% (inactive)
17,O=C(c1c(Cl)nc2sccn12)N1CCN(c2cccc(Cl)c2)CC1,75% (active)
18,CCCc1ccc(OCC(=O)O)cc1,3% (inactive)
19,COc1ccc(S(=O)(=O)N(CC(=O)O)c2ccc(C)cc2)cc1,-20.8% (inactive)
20,O=C(c1cc(-c2ccccc2)nc2ccccc12)N1CCN(c2ccccn2)CC1,17.1% (inactive)
21,O=C(O)C1C2C=CC(C2)C1C(=O)Nc1ccc(C(=O)N2CCCCC2)c(Cl)c1 (stereo not drawn),-20.1% (inactive)
22,COC(=O)c1ccc(C(=O)Nc2ccc(N)cc2N)cc1,-13.9% (inactive)
23,O=C(Nc1ccc(Cl)cn1)c1cccc(F)c1,53.4% (active)

# Source: PubChem BioAssay AID430 (Sanford-Burnham Center for Chemical Genomics, 2006)
